{"source": "PubChem BioAssay (NCATS)", "note": "Records with an inconclusive call do not appear. Entries that show only a call come without a potency. Active and inactive are the calls of the source. Calls come from the whole dose curve; as a rule, active = well fitted inhibition curve with a large enough effect; inconclusive = small, poorly fitted or top-dose-only effect; inactive = no such curve, though single readings can be large or run the other way. Potency is the fitted concentration of half-maximal effect."}
{"target": "Papain (Carica papaya) (UniProt P00784)", "sequence (P00784 whole entry, looked up)": "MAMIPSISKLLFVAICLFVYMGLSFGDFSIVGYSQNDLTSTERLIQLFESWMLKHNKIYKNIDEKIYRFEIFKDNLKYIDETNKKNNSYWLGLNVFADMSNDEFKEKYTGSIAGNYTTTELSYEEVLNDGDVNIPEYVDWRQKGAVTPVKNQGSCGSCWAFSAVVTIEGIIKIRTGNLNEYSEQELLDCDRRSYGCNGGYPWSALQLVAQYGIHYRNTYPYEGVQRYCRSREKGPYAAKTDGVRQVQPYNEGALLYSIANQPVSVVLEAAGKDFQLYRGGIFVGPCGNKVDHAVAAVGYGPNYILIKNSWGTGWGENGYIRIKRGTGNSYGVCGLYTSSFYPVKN", "assay": "Primary qHTS assay for inhibitors of the protease papain (AID 1645873);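 note: papain turnover of Z-FR-AMC read as the AMC fluorescence gain over 10 min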", "settings": "papain Z-FR-AMC cleavage, AMC fluorescence; series mostly up to 49.8 µM"}
{"smiles": "CP(=O)(O)C1=CCNCC1", "Potency": "inactive"}
{"smiles": "C[N+]1(C)C2CCC1CC(OC(=O)c1c[nH]c3ccccc13)C2", "note": "(stereo unspecified)", "Potency": "inactive"}
{"smiles": "C#CCN[C@H](C)Cc1ccccc1", "Potency": "inactive"}
{"smiles": "O=C1CC[C@@]2(O)C3Cc4ccc(O)c5c4C2(CCN3CC2CC2)[C@H]1O5", "note": "(stereo partly specified)", "Potency": "inactive"}
{"smiles": "Nc1ccc(CCN2CCN(c3cccc(C(F)(F)F)c3)CC2)cc1", "Potency": "inactive"}
{"smiles": "COc1ccc2c(c1)C13CCCCC1C(C2)N(C)CC3", "note": "(stereo unspecified)", "Potency": "inactive"}
{"smiles": "Nc1cc2c(ncn2CCOCP(=O)(O)O)c(=O)[nH]1", "Potency": "inactive"}
{"smiles": "CC(Cc1ccc(OCC(=O)O)cc1)NCC(O)c1cccc(Cl)c1", "note": "(stereo unspecified)", "Potency": "inactive"}
{"smiles": "NCCCP(=O)(O)O", "Potency": "inactive"}
{"smiles": "CN(C(=O)Cc1ccc(Cl)c(Cl)c1)C(CN1CCCC1)c1cccc(OCC(=O)O)c1", "note": "(stereo unspecified)", "Potency": "inactive"}
{"smiles": "Clc1cc(I)cc(Cl)c1NC1=NCCN1", "Potency": "inactive"}
{"smiles": "OC1CCCCC1N1CCC(c2ccccc2)CC1", "note": "(stereo unspecified)", "Potency": "inactive"}
{"smiles": "N[C@@]1(C(=O)O)CC[C@@H](C(=O)O)C1", "Potency": "inactive"}
{"smiles": "NC(=O)COc1c(F)cc(SCCNS(=O)(=O)c2ccccc2)cc1F", "Potency": "inactive"}
{"smiles": "Oc1ccc2c3c1O[C@H]1c4oc5ccccc5c4C[C@@]4(O)C(C2)N(CC2CC2)CCC314", "note": "(stereo partly specified)", "Potency": "inactive"}
{"smiles": "C[N+]1(C)CCOC(O)(c2ccc(-c3ccc(C4(O)C[N+](C)(C)CCO4)cc3)cc2)C1", "note": "(stereo unspecified)", "Potency": "inactive"}
{"smiles": "CCN1C[C@@]2(COC)C3[C@@H](OC)C4[C@@H]1C3([C@@H]1C[C@]3(O)[C@H](OC(=O)c5ccccc5)[C@@H]1[C@]4(OC(C)=O)[C@@H](O)[C@@H]3OC)[C@H](OC)C[C@H]2O", "Potency": "inactive"}
{"smiles": "NCCc1c[nH]c2ccc(C(N)=O)cc12", "Potency": "inactive"}
{"smiles": "COc1ccc(CNC(=O)/C=C/c2ccc3[nH]cc(CCN(C)C)c3c2)cc1", "Potency": "inactive"}
{"smiles": "CC(C)(C)c1o[nH]c(=O)c1CC(N)C(=O)O", "note": "(stereo unspecified)", "Potency": "inactive"}
{"smiles": "O=c1ccc2[nH]cc(C3=CCNCC3)c2[nH]1", "Potency": "25.1 µM (active)"}
{"smiles": "Cc1c2ccncc2c(C)c2c1[nH]c1ccccc12", "Potency": "inactive"}
{"smiles": "CC1(C(=O)O)C2CCC(O2)C1(C)C(=O)O", "note": "(stereo unspecified)", "Potency": "inactive"}
{"smiles": "NC(=O)c1ccc(OCC(O)CN2CC=C(c3ccc(F)cc3)CC2)cc1", "note": "(stereo unspecified)", "Potency": "inactive"}
{"smiles": "Oc1ccc2c3c1O[C@H]1c4[nH]c5ccccc5c4C[C@@]4(O)C(C2)N(CC2CC2)CCC314", "note": "(stereo partly specified)", "Potency": "inactive"}
{"smiles": "O=[N+]([O-])c1ccc2nc(N3CCNCC3)ccc2c1", "Potency": "inactive"}
{"smiles": "CCCC[N+]1(C)C2CC(OC(=O)[C@H](CO)c3ccccc3)CC1C1OC12", "note": "(stereo partly specified)", "Potency": "inactive"}
{"smiles": "NC(N)=NOCC[C@H](N)C(=O)O", "Potency": "inactive"}
{"smiles": "O=[N+]([O-])/C=C/c1ccc2c(c1)OCO2", "Potency": "inactive"}
{"smiles": "O=C1/C(=C/c2ccccc2)C[C@@]2(O)[C@H]3Cc4ccc(O)c5c4[C@@]2(CCN3CC2CC2)[C@H]1O5", "Potency": "inactive"}
{"smiles": "COc1ccc2c(c1O)-c1cccc3c1[C@@H](C2)N(C)CC3", "Potency": "inactive"}
{"smiles": "CN1CCc2cccc(Cl)c2CC1", "Potency": "inactive"}
{"smiles": "N=C(N)c1ccc(CS(=O)(=O)F)cc1", "Potency": "inactive"}
{"smiles": "O=S1(=O)N(CCN2CC=C(c3c[nH]c4cc(F)ccc34)CC2)c2cccc3c2N1CCC3", "Potency": "inactive"}
{"smiles": "C[N+](C)(C)CC#CCN1CCCC1=O", "Potency": "inactive"}
{"smiles": "CC(N)Cc1c[nH]c2ccc(O)cc12", "note": "(stereo unspecified)", "Potency": "inactive"}
